12-hLO inh = qHTS Assay for Inhibitors of 12-hLO (12-human lipoxygenase); Potency, µM (top dose mostly 57.1 µM), for the others: at the highest dose activity change, negative = inhibition, hits mostly inhibitors; AID 1452, 2008; 150,000 compounds, 0.12% hits; Polyunsaturated fatty acid lipoxygenase ALOX12 (Homo sapiens), P18054; purified 12-hLO, xylenol orange hydroperoxide absorbance; active means well fitted inhibition curve with a large enough effect; inconclusive means small, poorly fitted or top-dose-only effect; further: potency means the concentration at half of the fitted maximal effect; nearly all actives have a fitted effect of over 55% in size
Target sequence (P18054 whole entry, looked up): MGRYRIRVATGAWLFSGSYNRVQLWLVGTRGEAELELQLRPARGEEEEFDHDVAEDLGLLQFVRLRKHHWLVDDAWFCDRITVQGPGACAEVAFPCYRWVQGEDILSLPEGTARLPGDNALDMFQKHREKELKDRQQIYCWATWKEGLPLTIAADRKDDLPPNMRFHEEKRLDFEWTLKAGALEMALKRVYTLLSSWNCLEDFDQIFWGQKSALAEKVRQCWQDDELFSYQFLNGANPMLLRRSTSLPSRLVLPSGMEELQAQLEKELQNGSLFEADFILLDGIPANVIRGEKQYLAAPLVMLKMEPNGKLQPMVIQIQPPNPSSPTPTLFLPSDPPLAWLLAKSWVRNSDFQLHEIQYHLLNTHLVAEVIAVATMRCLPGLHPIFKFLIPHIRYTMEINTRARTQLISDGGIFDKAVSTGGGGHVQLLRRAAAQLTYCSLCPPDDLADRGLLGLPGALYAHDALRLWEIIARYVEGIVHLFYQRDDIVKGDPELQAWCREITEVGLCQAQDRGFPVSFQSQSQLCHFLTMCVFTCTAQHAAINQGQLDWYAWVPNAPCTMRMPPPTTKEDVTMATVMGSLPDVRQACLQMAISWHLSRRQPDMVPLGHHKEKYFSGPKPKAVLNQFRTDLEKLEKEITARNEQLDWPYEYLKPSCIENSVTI
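Hydroperoxide output read as Fe(III)-xylenol orange absorbance, 573-to-405 nm ratio, after 30 min reaction with 40 uM arachidonic acid. Enzyme: 150 nM purified human 12hLO, 15 min compound preincubation; 25 mM Hepes pH 7.0, room temperature.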
ALDH1A1 inh = qHTS Assay for Inhibitors of Aldehyde Dehydrogenase 1 (ALDH1A1) | Potency, µM (highest dose often 75.3 µM), without a hit: at the top dose activity, negative = inhibition, usual class: inhibitors | 220,000 compounds, 7.3% hits | Purified ALDH1A1, NADH fluorescence, propionaldehyde substrate | AID 1030, 2008;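 further: potency means the concentration at half of the fitted maximal effect; plate controls were no enzyme wells and a reference inhibitor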
PNC inhibitor = High Content Assay for Compounds that inhibit the Assembly of the Perinucleolar Compartment | activity change (PNC), negative = inhibition, % at 10 µM | AID 2417, 2010 | PC3M PTB-GFP, PNC prevalence imaging, 16 h; hits give low values | 140,000 compounds, 3.1% hits;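 active means readout at or below -70, meaning at least 70% loss of cells showing the perinucleolar compartment, a nuclear body marking cancer cells; inconclusive means readout between -30 and a set limit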;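 further: plate controls were DMSO wells for no effect and camptothecin positive control wells for full effect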
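Compounds are pinned in duplicate onto adhered PC3M cells stably expressing GFP-tagged PTB and incubated 16 h at 37 C. Cells are then fixed, nuclei stained with Hoechst, and PNC-positive cells counted.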
Lamin A splicing = qHTS Assay for Modulators of Lamin A Splicing. HeLa LMNA splicing GFP/RFP minigene ratio, 48 h. Potency, µM (highest dose often 46.1 µM), for the others: at the highest dose ratio change, negative = inhibition, most hits filed as inhibitors. 200,000 compounds, 0.01% hits; active means well fitted inhibition curve with a large enough effect in the signal ratio, with a control signal flat, not every such curve was filed as active; inconclusive means small, poorly fitted or top-dose-only effect, or effect the other way, or a change in a side signal; the % refers to the signal ratio; further: potency means the concentration at half of the fitted maximal effect
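Read-out is the ratio of GFP to DsRed2 object intensity, acquired by 488 nm laser-scanning cytometry on HeLa lamin A-EGFP minigene reporter cells. Compound incubation 48 hrs at 37 °C in Opti-MEM with 2% FBS; DMSO 0.5% final.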
HPGD inh = qHTS Assay for Inhibitors of HPGD (15-Hydroxyprostaglandin Dehydrogenase); 15-hydroxyprostaglandin dehydrogenase [NAD(+)] (Homo sapiens), P15428; purified HPGD, NADH fluorescence kinetic, PGE2 substrate; AID 894, 2007; 150,000 compounds, 4.3% hits; Potency, µM, for the others: top-dose activity change, negative = inhibition, hits mostly inhibitors; further: potency means the concentration at half of the fitted maximal effect
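NADH formation kinetics: reaction with 30 uM PGE2 and 1 mM NAD+ (final), 20 nM enzyme, Tris-HCl pH 8 with Tween 20, after 15 min compound preincubation at room temperature. Fluorescence change, last versus first of five reads.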
Starred values were filed as active, the others as inactive; ? = inconclusive; . = no result shown; [ ] = remark or other dose. Most compounds without a hit are left out; they make up all but 10% or so of the library. Unless noted, the call rests on the fitted dose curve; in most records, active means well fitted inhibition curve with a large enough effect (not every such curve was filed as active); inconclusive means small, poorly fitted or top-dose-only effect, or another doubt; inactive means no such curve, though single readings can be large or run the other way. Unless noted, on the % scale 0 is the no-effect control and ±100 the full control effect.

SMILES | 12-hLO inh | ALDH1A1 inh | PNC inhibitor | Lamin A splicing | HPGD inh
COc1ccc(N2C(=O)CSC2c2cccs2)cc1 (configuration not stated) | 0% | ? | -114* | ? | -5%
Cc1cc(=O)n(CC(=O)Nc2ccc(Cl)c(Cl)c2)c(-n2nc(C)cc2C)n1 | . | . | . | -21%[46 µM] | .
COc1ccc(CCNC2CC(=O)N(CCc3ccc(OC)c(OC)c3)C2=O)cc1OC (configuration not stated) | -2% | 6.3µM* | 3 | 10% | -11%
CCC(=O)[C@]12O[C@@]3(C4C(=O)OCCC41)N(CC)C(C)=C(C(=O)OC)C(c1ccccc1)N3C2=O (some centres not stated) | . | 1%[13.5 µM] | . | . | .
CCOC(=O)C1=C(c2ccccc2)NC(=O)NC1c1ccc(N(C)C)cc1 (configuration not stated) | -8% | 14µM* | -100* | ? | -8%
O=C(CNC(=S)NC(=O)c1cccs1)c1ccccc1 | ? | 7.9µM* | ? | 0% | -18%
COc1ccc(S(=O)(=O)NCCSCc2cccs2)cc1 | 0% | 1µM* | 5 | -7% | -3%
O=C(NCCc1csc(-c2ccccc2)n1)c1ccc(Br)o1 | 4% | -15% | -23 | ? | ?
c1ccc(/C(=N/Nc2nc3ccccc3s2)c2ccccn2)cc1 | 3%[11.4 µM] | ? | . | . | -6%
O=C(CCCOc1ccccc1)Nc1ccncc1 | 7% | 3% | -23 | 2% | -4%
CCSC1=C(C#N)C2(CCCC2)C(C#N)=C(N)N1 | -7% | ? | -81* | -1% | ?
CC1Cc2ccccc2N1C(=O)CSc1nc2cc3c(cc2cc1C#N)OCO3 (configuration not stated) | -7% | ? | -4 | 12% | -21%
Cc1cc(O)ccc1N/C=C1\CCCC1=O | -9% | 13µM* | -3 | ? | ?
Cc1ccccc1Nc1nc(CSc2nnnn2-c2ccccc2)cs1 | -17% | 7.9µM* | 32 | -8% | ?
C=CCN1C(=O)/C(=C/c2ccc(O)cc2)S/C1=N/c1nccs1 | -13% | 3.2µM* | 3 | ? | -8%
CCCC1=C(C(=O)OCC)C(c2cccs2)C(C#N)=C(N)O1 (configuration not stated) | -29% | ? | -24 | -1% | -19%
Cc1cc(C)n(Cc2ccccc2)c(=O)c1S(=O)(=O)c1ccccc1 | 11% | ? | 30 | -12% | -5%
[N-]=C=C1C(=S)NC(=O)[C@H]([n+]2ccccc2)[C@H]1c1ccc(Cl)cc1 | . | 14µM* | . | . | .
COc1cc(C(=O)NCC(c2ccco2)S(=O)(=O)c2cccs2)cc(OC)c1OC (configuration not stated) | . | . | . | -12%[46 µM] | .
CCOC(=O)C1CCN(C(=O)c2cccc(Cl)c2)CC1 | 3% | 3% | 17 | -2% | 3%
COc1ccc(S(=O)(=O)Nc2cccc(C(C)=O)c2)cc1Br | . | 32µM* | . | -10%[46 µM] | .
CCN1CCN(c2nc(C)nc3c2sc(=S)n3C)CC1 | -5% | ? | -10 | -10% | 10µM*
COC(=O)C(NC(=O)c1ccco1)(Nc1ccc(Br)cn1)C(F)(F)F (configuration not stated) | -13% | 15% | 8 | -5% | .
CN(C1CCCCC1)S(=O)(=O)c1ccc(F)c(C(=O)Nc2ccc(C(F)(F)F)cc2)c1 | . | . | . | -9%[46 µM] | .
CCN(CC)S(=O)(=O)c1ccc(N2CCCC2)c(NC(=O)c2ccncc2)c1 | . | 16µM* | . | ? | .
CC(/C=N/Nc1nc(C)cc(C)n1)=C\c1ccc(C(C)C)cc1 | -3% | 6% | -114* | ? | -11%
COc1ccccc1-c1nccc(NCc2ccccc2)n1 | . | 4% | . | ? | .
Cc1ccc(C2CC2c2n[nH]c(=S)n2-c2ccc(C)cc2)cc1 (configuration not stated) | -13% | ? | -27 | -6% | ?
c1ccc(CCc2nn3c(C4COc5ccccc5O4)nnc3s2)cc1 (configuration not stated) | 3% | 10µM* | -7 | -13% | 10µM*
Cc1cc(C2=NNC(=NC3CCCCC3)SC2)c(C)n1-c1c(C)n(C)n(-c2ccccc2)c1=O | -2% | ? | ? | ? | -24%
